Measurements: PubChem BioAssay (Tox21)
Inconclusive results are not listed. Activity calls are given as the source filed them. Unless noted, calls come from the whole dose curve; as a rule, active = well fitted curve in the direction sought with a large enough effect in the repeat runs; inconclusive = weak or mixed curves; inactive = no such curve, though single readings can be large; an effect the other way counts as inactive or inconclusive.

Tests used:
[1] = qHTS assay to identify small molecule antagonists of the sonic hedgehog signaling (Shh) pathway (AID 1259369; calls by dose curve; note: nearly all actives have a fitted effect of over 45% in size; note: potency is the fitted concentration of half-maximal effect)
How it was run: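 Luminescence readout: firefly Luc under Gli1 response element in 3T3Gli1-Luc cells (NIH/3T3 clone). Antagonist mode, stimulation by conditioned medium; compound exposure 24hr at 37 C, 5% CO2.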

[2] = target: Estrogen receptor beta (Homo sapiens) (UniProt Q92731); experiment: qHTS assay to identify small molecule agonists of the estrogen receptor beta (ER-beta) signaling pathway (AID 1259377; active = well fitted activation curve with a large enough effect in the signal ratio in the repeat runs, not every such curve was filed as active; the % refers to the signal ratio)
Estrogen receptor beta (Homo sapiens), sequence (Q92731 whole entry, looked up): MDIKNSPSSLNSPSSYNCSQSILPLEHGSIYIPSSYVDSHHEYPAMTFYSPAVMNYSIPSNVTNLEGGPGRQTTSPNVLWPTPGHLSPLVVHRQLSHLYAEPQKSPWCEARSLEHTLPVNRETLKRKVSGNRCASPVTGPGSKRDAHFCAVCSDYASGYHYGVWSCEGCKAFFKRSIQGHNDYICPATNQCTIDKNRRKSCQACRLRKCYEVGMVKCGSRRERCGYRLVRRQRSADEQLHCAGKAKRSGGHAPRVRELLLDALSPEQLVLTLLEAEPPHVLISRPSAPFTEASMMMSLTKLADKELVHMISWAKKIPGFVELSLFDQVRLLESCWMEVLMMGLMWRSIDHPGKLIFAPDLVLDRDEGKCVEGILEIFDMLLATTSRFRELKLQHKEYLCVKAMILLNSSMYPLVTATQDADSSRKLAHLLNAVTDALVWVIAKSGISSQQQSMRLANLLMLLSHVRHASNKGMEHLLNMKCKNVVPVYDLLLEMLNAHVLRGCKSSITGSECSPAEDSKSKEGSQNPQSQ
How it was run: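 Beta-lactamase reporter readout: fluorescence of LiveBLAzer B/G FRET substrate after 2 h at room temperature, following 16 h compound treatment of ER-beta-UAS-bla HEK293T cells at 37C in 2% charcoal-stripped FBS medium.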

[3] = target: Estrogen receptor beta (Homo sapiens) (UniProt Q92731); experiment: qHTS assay to identify small molecule antagonists of the estrogen receptor beta (ER-beta) signaling pathway (AID 1259378; active = well fitted inhibition curve with a large enough effect in the signal ratio in the repeat runs, not every such curve was filed as active; the % refers to the signal ratio)
How it was run: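 ER-beta-UAS-bla HEK293T cells in 2% charcoal-stripped FBS medium treated with compound plus 1nM final 17-beta-estradiol for 16 hr at 37C. Beta-lactamase reporter read by FRET substrate fluorescence after 2 hours at room temperature.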

[4] = qHTS assay to identify small molecule agonists of the androgen receptor (AR) signaling pathway in the presence of an antagonist - cell viability counter screen (AID 1259379);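 note: MDA-kb2 human breast cancer cells carrying an MMTV luciferase reporter; series mostly up to about 92 µM; nearly all actives have a fitted effect of over 25% in size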
How it was run: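 Viability counter screen: CellTiter-Fluor fluorescence, measured in the same wells as the luciferase read-out. MDA-kb2 cells, 3,000/well, with nilutamide at 3.0uM final and compounds at 15 concentrations, 16 hr at 37C, 0% CO2.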

[5] = qHTS assay to identify small molecule agonists of the estrogen receptor beta (ER-beta) signaling pathway - cell viability counter screen (AID 1259380); note: nearly all actives have a fitted effect of over 30% in size
How it was run: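 Luminescence read-out (CellTiter-Glo, 30 min, room temp) taken in the same wells as the beta-lactamase reporter assay; ER-beta-UAS-bla HEK293T cells exposed to DMSO-dissolved compounds for 16 hr at 37C in 2% charcoal-stripped FBS medium.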

[6] = qHTS assay to identify small molecule antagonists of the estrogen receptor beta (ER-beta) signaling pathway - cell viability counter screen (AID 1259382); note: series mostly up to about 92 µM; nearly all actives have a fitted effect of over 55% in size
How it was run: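 Luminescent ATP read-out (CellTiter-Glo, 30 min, RT) taken in the same wells as the bla reporter assay. HEK293T ER-beta-UAS-bla cells in 2% charcoal-stripped FBS were exposed to compounds with 1nM E2 for 16 hr at 37C.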

[7] = target: Estrogen receptor (Homo sapiens) (UniProt P03372); experiment: qHTS assay to identify small molecule agonists of the estrogen receptor alpha (ER-alpha) signaling pathway in the presence of an antagonist (AID 1259383; calls by dose curve; note: top concentration of the series differs between compounds; nearly all actives have a fitted effect of over 15% in size)
Estrogen receptor (Homo sapiens), sequence (P03372 whole entry, looked up): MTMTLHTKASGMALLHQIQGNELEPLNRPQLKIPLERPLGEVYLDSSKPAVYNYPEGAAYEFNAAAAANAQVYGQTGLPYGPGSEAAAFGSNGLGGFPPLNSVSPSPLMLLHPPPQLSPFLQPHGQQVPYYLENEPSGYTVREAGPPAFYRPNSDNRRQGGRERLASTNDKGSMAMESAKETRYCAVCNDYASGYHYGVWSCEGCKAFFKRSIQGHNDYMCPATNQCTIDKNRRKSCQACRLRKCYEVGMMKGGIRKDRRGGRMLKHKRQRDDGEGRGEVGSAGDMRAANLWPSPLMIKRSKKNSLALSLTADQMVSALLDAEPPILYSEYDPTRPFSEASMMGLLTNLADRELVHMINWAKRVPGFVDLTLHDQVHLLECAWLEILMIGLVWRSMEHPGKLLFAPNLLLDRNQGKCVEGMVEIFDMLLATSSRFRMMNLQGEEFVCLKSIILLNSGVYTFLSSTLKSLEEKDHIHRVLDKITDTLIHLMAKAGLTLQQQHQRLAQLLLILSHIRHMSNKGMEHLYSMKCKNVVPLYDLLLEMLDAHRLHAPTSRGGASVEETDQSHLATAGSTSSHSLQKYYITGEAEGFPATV
How it was run: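 Luciferase luminescence (ONE-Glo, 30min at room temperature) measured in VM7Luc4E2 cells after 22hr compound exposure at 15 concentrations, with 10.0nM ICI-182,780 final present; cells express endogenous ER-alpha and carry four EREs upstream of luciferase.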

[8] = qHTS assay to identify small molecule agonists or antagonists of the thyroid stimulating hormone receptor (TSHR) signaling pathway - wild type cell line counter screen (AID 1259384; calls by dose curve)
How it was run: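 Wild-type Hek293 cells, 800/well, 18 h at 37C, then compound with Ro20-1724 for 30 min RT. cAMP by HTRF (cAMP-d2/anti-cAMP cryptate), 1 h RT, fluorescence read. 15 concentrations, triplicates.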

[9] = target: Progesterone receptor (Homo sapiens) (UniProt P06401); experiment: qHTS assay to identify small molecule agonists of the progesterone receptor (PR) signaling pathway (AID 1346784; calls by dose curve; note: nearly all actives have a fitted effect of over 30% in size)
Progesterone receptor (Homo sapiens), sequence (P06401 whole entry, looked up): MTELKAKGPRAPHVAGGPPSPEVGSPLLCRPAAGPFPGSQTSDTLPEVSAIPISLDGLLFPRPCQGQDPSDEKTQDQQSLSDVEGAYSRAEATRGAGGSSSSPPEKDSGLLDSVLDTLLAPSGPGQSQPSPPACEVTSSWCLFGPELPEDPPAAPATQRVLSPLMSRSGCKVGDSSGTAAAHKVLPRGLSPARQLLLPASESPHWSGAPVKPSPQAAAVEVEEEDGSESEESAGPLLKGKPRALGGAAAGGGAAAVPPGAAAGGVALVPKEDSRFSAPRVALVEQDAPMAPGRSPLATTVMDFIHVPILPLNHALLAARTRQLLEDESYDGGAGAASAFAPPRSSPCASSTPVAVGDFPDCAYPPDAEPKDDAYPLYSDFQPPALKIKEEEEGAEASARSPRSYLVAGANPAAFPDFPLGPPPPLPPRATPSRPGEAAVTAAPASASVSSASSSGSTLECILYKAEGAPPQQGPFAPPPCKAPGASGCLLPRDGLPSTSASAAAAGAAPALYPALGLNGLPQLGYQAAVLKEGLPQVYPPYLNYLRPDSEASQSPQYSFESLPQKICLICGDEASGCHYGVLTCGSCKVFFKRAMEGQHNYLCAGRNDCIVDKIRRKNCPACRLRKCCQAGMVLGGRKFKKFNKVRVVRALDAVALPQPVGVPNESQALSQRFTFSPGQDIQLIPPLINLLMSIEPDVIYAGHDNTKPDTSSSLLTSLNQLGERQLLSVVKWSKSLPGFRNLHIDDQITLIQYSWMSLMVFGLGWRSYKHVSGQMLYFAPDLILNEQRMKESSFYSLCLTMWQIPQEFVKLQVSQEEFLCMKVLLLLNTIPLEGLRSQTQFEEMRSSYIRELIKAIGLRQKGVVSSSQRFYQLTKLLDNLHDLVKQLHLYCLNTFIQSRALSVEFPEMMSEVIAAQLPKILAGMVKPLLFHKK
How it was run: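 HEK 293T PR-UAS-bla reporter cells, 2% charcoal-stripped FBS; 6 hr settle at 37C/5% CO2, compound (DMSO) 16 hr, LiveBLAzer B/G FRET substrate 2 hr RT, fluorescence intensity read.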

[10] = target: Progesterone receptor (Homo sapiens) (UniProt P06401); experiment: qHTS assay to identify small molecule antagonists of the progesterone receptor (PR) signaling pathway (AID 1346795; active = well fitted inhibition curve with a large enough effect in the signal ratio in the repeat runs, not every such curve was filed as active; the % refers to the signal ratio)
How it was run: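 Beta-lactamase reporter, HEK293T PR-UAS-bla line; 2% charcoal-stripped FBS; 6 hr pre-incubation, 37C/5% CO2. Compound + R5020 1 nM final, 16 hr. LiveBLAzer B/G FRET substrate, 2 hr RT; fluorescence intensity read.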

[11] = qHTS assay to identify small molecule antagonists of the progesterone receptor (PR) signaling pathway - cell viability counter screen (AID 1346798); note: series mostly up to about 92 µM; nearly all actives have a fitted effect of over 50% in size
How it was run: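 Luminescence readout (CellTiter-Glo, 30 min, RT) of viability in PR-UAS-bla HEK293T cells exposed to compound and R5020 agonist for 16 hr at 37C, 5% CO2; run in the same wells as the beta-lactamase reporter read.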

[12] = qHTS assay to identify small molecule agonists of the progesterone receptor (PR) signaling pathway - cell viability counter screen (AID 1346799; calls by dose curve; note: nearly all actives have a fitted effect of over 45% in size)
How it was run: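 HEK293T PR-UAS-bla, 3,000 cells/well, 2% charcoal-stripped FBS; 6 h settle, compound 16 h at 37C/5% CO2; LiveBLAzer 2 h RT, then CellTiter-Glo 30 min RT, luminescence read.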

[13] = qHTS assay to identify small molecule antagonists of the TGF-beta/Smad signaling pathway - cell viability counter screen (AID 1346824); note: nearly all actives have a fitted effect of over 50% in size
How it was run: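 SBE-bla HEK 293T cells, incubated overnight, then compound plus 0.25 ng/mL TGF-beta1 (stock added) for 5 hr at 37 C. Viability was read in the same wells by CellTiter-Glo luminescence after 30 min at room temperature.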

[14] = qHTS assay to identify small molecule agonists of the TGF-beta/Smad signaling pathway - cell viability counter screen (AID 1346829); note: top concentration of the series differs between compounds; nearly all actives have a fitted effect of over 45% in size
How it was run: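 Compound-treated SBE-bla HEK 293T cells (5 hr, 37 C) were assessed for viability with CellTiter-Glo in parallel with the reporter read.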

[15] = target: Thyrotropin receptor (Homo sapiens) (UniProt P16473); experiment: qHTS assay to identify small molecule antagonists of the thyroid stimulating hormone receptor (TSHR) signaling pathway (AID 1259385; calls by dose curve; note: nearly all actives have a fitted effect of over 20% in size)
Thyrotropin receptor (Homo sapiens), sequence (P16473 whole entry, looked up): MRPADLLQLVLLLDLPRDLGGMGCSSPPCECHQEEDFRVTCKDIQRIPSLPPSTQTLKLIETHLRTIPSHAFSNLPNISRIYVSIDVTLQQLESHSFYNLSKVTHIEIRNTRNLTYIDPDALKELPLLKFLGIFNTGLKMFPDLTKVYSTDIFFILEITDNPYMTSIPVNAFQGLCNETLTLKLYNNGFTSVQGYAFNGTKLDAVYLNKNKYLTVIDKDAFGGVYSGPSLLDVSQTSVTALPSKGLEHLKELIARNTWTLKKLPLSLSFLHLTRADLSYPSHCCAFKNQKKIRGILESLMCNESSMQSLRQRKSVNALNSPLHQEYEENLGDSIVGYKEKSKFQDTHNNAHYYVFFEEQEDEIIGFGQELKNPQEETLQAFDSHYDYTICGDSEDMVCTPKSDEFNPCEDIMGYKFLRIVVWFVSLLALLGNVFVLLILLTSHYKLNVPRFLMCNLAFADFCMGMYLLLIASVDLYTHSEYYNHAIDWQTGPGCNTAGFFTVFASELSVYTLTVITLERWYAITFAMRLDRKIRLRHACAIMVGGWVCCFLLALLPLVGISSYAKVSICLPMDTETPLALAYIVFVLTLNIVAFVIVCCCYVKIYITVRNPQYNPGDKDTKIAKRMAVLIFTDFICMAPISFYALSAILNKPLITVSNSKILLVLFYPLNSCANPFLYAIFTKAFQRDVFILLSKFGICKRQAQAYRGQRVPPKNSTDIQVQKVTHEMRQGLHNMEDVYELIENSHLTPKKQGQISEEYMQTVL
How it was run: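 TSHR-HEK293 cells (800/well) plated 18 h, then compounds with Ro20-1724 and TSH at 1.5 ng/mL final, 30 min at room temperature. cAMP quantified by HTRF (cAMP-d2/anti-cAMP-cryptate, 1 h); 15 concentrations in triplicate.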

[16] = qHTS assay to identify small molecule agonists of the estrogen receptor alpha (ER-alpha) signaling pathway in the presence of an antagonist - cell viability counter screen (AID 1259386);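 note: series mostly up to about 92 µM; cells exposed to compounds for 22 h at 37 °C before the viability read; nearly all actives have a fitted effect of over 30% in size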
How it was run: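 Read-out: CellTiter-Fluor fluorescence after 1hr reagent incubation, measured in the same wells as the luciferase readout. VM7Luc4E2 cells were exposed to 15 compound concentrations with 10.0nM ICI-182,780 for 22hr at 37C.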

[17] = target: Thyrotropin-releasing hormone receptor (Homo sapiens) (UniProt P34981); experiment: qHTS assay to identify small molecule antagonists of the thyrotropin-releasing hormone receptor (TRHR) signaling pathway (AID 1346877; active = well fitted inhibition curve with a large enough effect in the repeat runs, not every such curve was filed as active; note: series mostly up to about 51 µM)
Thyrotropin-releasing hormone receptor (Homo sapiens), sequence (P34981 whole entry, looked up): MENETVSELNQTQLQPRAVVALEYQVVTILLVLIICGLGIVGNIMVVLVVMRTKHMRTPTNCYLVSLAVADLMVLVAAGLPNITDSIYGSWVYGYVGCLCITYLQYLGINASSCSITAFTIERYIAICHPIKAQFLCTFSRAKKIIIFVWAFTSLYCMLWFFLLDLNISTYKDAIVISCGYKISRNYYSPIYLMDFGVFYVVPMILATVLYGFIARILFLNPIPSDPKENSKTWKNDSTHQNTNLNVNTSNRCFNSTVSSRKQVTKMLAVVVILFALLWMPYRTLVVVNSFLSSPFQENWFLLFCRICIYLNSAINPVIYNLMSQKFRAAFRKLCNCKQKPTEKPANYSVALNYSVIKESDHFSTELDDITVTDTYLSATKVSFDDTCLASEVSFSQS
How it was run: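 HEK293/TRHR cells, 18 h, 37 °C; Ca2+ dye 2 h; cpd 5 min RT; TRH 1 nM final; fluorescence read 3 min, 1 s intervals; 15 concs, triplicate.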

[18] = target: Thyrotropin-releasing hormone receptor (Homo sapiens) (UniProt P34981); experiment: qHTS assay to identify small molecule agonists of the thyrotropin-releasing hormone receptor (TRHR) signaling pathway (AID 1346891; calls by dose curve;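 note: HEK293 cells expressing TRHR with calcium dye readout; series mostly up to about 58 µM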)
How it was run: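 HEK293/TRHR cells, 1500 per well, 18 h 37 °C; Ca dye 2 h 37 °C; pin-tool compound addition (agonist mode); kinetic fluorescence 3 min, 1 s reads; 15 concentrations, triplicate.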

[19] = qHTS assay to identify small molecule agonists of the TGF-beta/Smad signaling pathway (AID 1346859; active = well fitted activation curve with a large enough effect in the signal ratio in the repeat runs, not every such curve was filed as active; the % refers to the signal ratio; note: series mostly up to about 77 µM)
How it was run: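 Read-out: fluorescence at 460 and 530 nm (405 nm excitation) after a 2 hr room-temperature incubation with beta-lactamase FRET substrate. SBE-bla HEK 293T cells had been treated with test compounds for 5 hr at 37 C.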

Measured: Potency

CN1CCC(=C2c3ccccc3CCc3cccnc32)CC1
inactive: [2] | [3] | [4] | [5] | [6] | [7] | [8] | [9] | [10] | [11] | [12] | [13] | [14]
active: [1] 13.3 µM

CCOC(=O)COc1cc(-n2ncc(C(F)(F)F)c(C)c2=O)c(F)cc1Cl
inactive: [1] | [2] | [3] | [4] | [5] | [6] | [8] | [15] | [16] | [9] | [10] | [11] | [12] | [13] | [14] | [17] | [18]

Cc1ccc(-c2ccccc2C#N)cc1
inactive: [1] | [2] | [3] | [4] | [5] | [6] | [7] | [8] | [15] | [16] | [9] | [10] | [11] | [13] | [14] | [19] | [17]

C=CCCCCCCCCC(=O)OCC
inactive: [1] | [2] | [3] | [4] | [5] | [6] | [8] | [15] | [16] | [9] | [10] | [11] | [12] | [14]

CCNS(=O)(=O)c1ccc(C)cc1
inactive: [1] | [2] | [3] | [4] | [5] | [6] | [7] | [16] | [11] | [12] | [13] | [14] | [17] | [18]

CC(=O)NC(=O)c1ccccc1O
inactive: [1] | [2] | [3] | [4] | [5] | [6] | [7] | [8] | [15] | [16] | [9] | [10] | [11] | [12] | [13] | [19] | [17] | [18]

C=COCC1CCC(COC=C)CC1 (stereo unspecified)
inactive: [1] | [2] | [3] | [4] | [5] | [6] | [7] | [8] | [15] | [16] | [9] | [10] | [11] | [12] | [13] | [14]

[O-][n+]1cccc(CO)c1
inactive: [1] | [2] | [3] | [4] | [5] | [6] | [7] | [8] | [15] | [16] | [9] | [11] | [12] | [13] | [19] | [17] | [18]

CCOC(=O)c1ccccc1
inactive: [1] | [2] | [3] | [4] | [5] | [6] | [7] | [16] | [10] | [11] | [12] | [13] | [14] | [19] | [17] | [18]

CN(C)CCCN(C)CCCN(C)C
inactive: [1] | [2] | [3] | [4] | [5] | [6] | [8] | [15] | [16] | [9] | [12] | [13] | [14] | [19] | [17] | [18]

CC[N+](CC)(CC)CCOc1cccc(OCC[N+](CC)(CC)CC)c1OCC[N+](CC)(CC)CC
inactive: [1] | [2] | [3] | [4] | [5] | [6] | [8] | [15] | [16] | [9] | [10] | [12] | [13] | [14] | [19]

C=C(C)C(=O)OCCOCCOCCOCCOC(=O)C(=C)C
inactive: [1] | [2] | [3] | [4] | [5] | [6] | [8] | [15] | [16] | [9] | [11] | [12] | [13] | [14] | [19] | [18]

CN1CC(=O)N/C1=N/C(=O)Nc1cccc(Cl)c1
inactive: [1] | [2] | [3] | [4] | [5] | [6] | [8] | [15] | [16] | [9] | [10] | [11] | [12] | [13] | [19] | [17]

C=COC(=O)C(C)(CC)CCC(C)C (stereo unspecified)
inactive: [1] | [2] | [3] | [4] | [5] | [6] | [7] | [16] | [9] | [10] | [12] | [13] | [14] | [19] | [17] | [18]

COc1cc(-c2ccc(=O)[nH]n2)ccc1OC(F)F
inactive: [1] | [2] | [3] | [4] | [5] | [6] | [7] | [8] | [15] | [16] | [10] | [11] | [12] | [13] | [14] | [19] | [17] | [18]

CC1=CC(=O)[C@H]2C[C@@H]1C2(C)C
inactive: [1] | [2] | [3] | [4] | [5] | [6] | [7] | [16] | [9] | [10] | [11] | [12] | [13] | [14] | [19] | [17] | [18]

CC1(C)[C@@H]2CC[C@@]1(C)[C@H](O)C2
inactive: [1] | [2] | [3] | [4] | [5] | [6] | [8] | [15] | [16] | [9] | [10] | [12] | [19] | [18]
